# Measurements reported in PubChem BioAssay (NCATS).
# Inconclusive results are not listed. Activity calls are given as the source filed them. Unless noted, calls follow the shape of the dose curve; as a rule, active = well fitted curve in either direction with a large enough effect (not every such curve was filed as active); inconclusive = small, poorly fitted or top-dose-only effect, or another doubt; inactive = flat fitted curve, though single readings scatter.
# Columns and labels:
# [1] = target: Lysosomal acid glucosylceramidase (Homo sapiens) (UniProt P04062); assay: Glucocerebrosidase-p2 (AID 348; in the data active = potency below about 10 µM; also: potency is read from the fitted curve at half-maximal effect); conditions: purified GBA, blue fluorogenic substrate, 40 min
# Sequence of Lysosomal acid glucosylceramidase (Homo sapiens) (P04062 whole entry, looked up): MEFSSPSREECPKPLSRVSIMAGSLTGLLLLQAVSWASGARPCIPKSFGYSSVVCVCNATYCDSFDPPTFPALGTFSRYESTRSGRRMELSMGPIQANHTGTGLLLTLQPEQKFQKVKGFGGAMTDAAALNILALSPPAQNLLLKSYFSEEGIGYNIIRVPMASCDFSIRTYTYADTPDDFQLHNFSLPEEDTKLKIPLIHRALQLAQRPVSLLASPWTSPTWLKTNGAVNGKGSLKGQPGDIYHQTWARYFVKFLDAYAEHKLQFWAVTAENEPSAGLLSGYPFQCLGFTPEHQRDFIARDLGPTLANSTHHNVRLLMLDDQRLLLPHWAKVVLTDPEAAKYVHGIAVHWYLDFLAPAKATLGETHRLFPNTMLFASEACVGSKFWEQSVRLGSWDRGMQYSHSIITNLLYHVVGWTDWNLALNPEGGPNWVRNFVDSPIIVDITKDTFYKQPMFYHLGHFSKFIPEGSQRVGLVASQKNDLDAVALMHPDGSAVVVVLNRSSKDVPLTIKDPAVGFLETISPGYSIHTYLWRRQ
# Outline: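 Normal human glucocerebrosidase (0.2 nM) with blue fluorogenic substrate (80 uM final) in citrate/phosphate pH 5.9 with 10mM sodium taurocholate, 0.01% tween-20; 40 min RT, NaOH/glycine stop; fluorescence Ex 365/Em 440; AC50 from a titration from 0.6 nM upwards.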
# [2] = AP1 Signaling Pathway (AID 357); conditions: ME-180 AP-1-bla reporter, EGF-induced, beta-lactamase ratio, 5 h; at 7.69 µM (top of the series) unless noted;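 also: ME-180 reporter cells stimulated with EGF at its EC50 level; % is scaled to controls: 0 for no effect and ±100 for the full control effect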
# Outline: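 Titration-series screen for positive or negative modulators of EC50 EGF-induced signaling in ME-180 cells carrying an AP-1-driven beta-lactamase reporter. After 5 hours at 37 degrees Celsius, CCF4 460nm/530nm emission ratio gave %Activity; AC50 values derived.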
# [3] = target: Cytochrome P450 1A2 (Homo sapiens) (UniProt P05177); assay: p450-cyp1a2 (AID 410; calls by dose curve; also: potency is read from the fitted curve at half-maximal effect;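 as to activity change, negative = inhibition: -100% = full effect of reference inhibitor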); conditions: recombinant CYP1A2, luciferin-ME demethylation, luminescence; series mostly up to 57 µM
# Sequence of Cytochrome P450 1A2 (Homo sapiens) (P05177 whole entry, looked up): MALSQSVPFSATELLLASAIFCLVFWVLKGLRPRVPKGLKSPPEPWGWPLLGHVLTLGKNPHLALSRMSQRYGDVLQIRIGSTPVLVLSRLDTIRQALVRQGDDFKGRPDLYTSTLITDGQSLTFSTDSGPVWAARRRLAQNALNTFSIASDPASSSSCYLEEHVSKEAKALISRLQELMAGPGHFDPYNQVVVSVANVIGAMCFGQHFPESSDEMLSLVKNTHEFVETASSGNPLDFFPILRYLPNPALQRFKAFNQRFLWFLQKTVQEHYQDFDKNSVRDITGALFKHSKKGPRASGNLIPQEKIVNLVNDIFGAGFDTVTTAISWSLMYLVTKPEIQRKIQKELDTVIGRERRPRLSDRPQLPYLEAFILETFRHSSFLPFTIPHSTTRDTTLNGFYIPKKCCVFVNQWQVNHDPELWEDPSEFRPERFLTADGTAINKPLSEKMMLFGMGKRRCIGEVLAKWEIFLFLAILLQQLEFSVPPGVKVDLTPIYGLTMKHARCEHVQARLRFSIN
# Outline: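 O-Demethylation of luciferin 6' methyl ether by human CYP1A2 is monitored as luciferase luminescence. Substrate sits at Km (100uM); enzyme is 20nM. Values are scaled to 57 uM furafylline as maximal inhibition.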
# [4] = NFAT Signaling Pathway (AID 444); conditions: Jurkat NFAT-bla M1, carbachol, beta-lactamase ratio, 5 h; at 7.69 µM (top of the series) unless noted;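 also: carbachol stimulus at about its EC50 of 1 µM final; % is scaled to controls: 0 for no effect and ±100 for the full control effect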
# Outline: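 Jurkat cells carrying an NFAT-driven β-lactamase reporter and co-transfected muscarinic M1 receptor were treated with compound plus carbachol (1 uM final, an EC50 level) for 5 h at 37 °C. CCF4 loading followed for 1 h at RT; 460/530 nm ratio gave %activity.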
# [5] = Stat Signaling Pathway (AID 446); conditions: ME-180 (cervical carcinoma) SIE beta-lactamase reporter, IL-6 stimulated, 5 h; at 7.69 µM (top of the series) unless noted;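 also: ME-180 cervical cancer cells given 40 pM IL-6 alongside compound; SIE-controlled beta-lactamase reporter measured as 460/530 nm FRET emission ratio; % is scaled to controls: 0 for no effect and ±100 for the full control effect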
# Outline: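 Compound effects on IL-6-induced STAT reporter activity were measured in ME-180 cells. After overnight culture, cells were co-treated with 40 pM IL-6 for 5 hrs before beta-lactamase substrate loading at room temperature.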
# [6] = target: Glucocorticoid receptor (Homo sapiens) (UniProt P04150); assay: GR-EFC Redistribution (AID 451; calls by dose curve; also: potency is read from the fitted curve at half-maximal effect); conditions: CHO-K1 GR-EFC translocation, beta-gal luminescence, 2 h
# Sequence of Glucocorticoid receptor (Homo sapiens) (P04150 whole entry, looked up, the tested form may be a part): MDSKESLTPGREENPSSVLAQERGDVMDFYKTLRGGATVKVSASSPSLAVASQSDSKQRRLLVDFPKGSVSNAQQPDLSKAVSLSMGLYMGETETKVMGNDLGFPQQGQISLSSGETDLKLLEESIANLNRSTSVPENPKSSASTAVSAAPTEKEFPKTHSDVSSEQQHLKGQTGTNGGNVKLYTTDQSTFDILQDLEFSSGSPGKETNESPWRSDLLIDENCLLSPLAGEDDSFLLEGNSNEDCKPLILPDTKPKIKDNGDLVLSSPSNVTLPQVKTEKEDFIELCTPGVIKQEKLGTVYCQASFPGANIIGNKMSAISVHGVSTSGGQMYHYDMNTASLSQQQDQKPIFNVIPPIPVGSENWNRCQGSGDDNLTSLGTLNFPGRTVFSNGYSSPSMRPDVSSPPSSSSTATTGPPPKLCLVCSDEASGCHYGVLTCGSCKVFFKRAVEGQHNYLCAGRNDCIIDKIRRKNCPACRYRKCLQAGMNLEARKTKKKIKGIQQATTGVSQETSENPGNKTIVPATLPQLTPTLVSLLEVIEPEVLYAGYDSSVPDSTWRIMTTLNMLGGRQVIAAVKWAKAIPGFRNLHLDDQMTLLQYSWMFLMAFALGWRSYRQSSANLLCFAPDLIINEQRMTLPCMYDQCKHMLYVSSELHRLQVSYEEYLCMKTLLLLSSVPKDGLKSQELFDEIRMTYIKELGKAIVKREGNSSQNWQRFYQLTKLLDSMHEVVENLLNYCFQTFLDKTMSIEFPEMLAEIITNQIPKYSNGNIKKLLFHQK
# Outline: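 CHO-K1 cells stably expressing nuclear-localized β-gal enzyme acceptor and GR fused C-terminally to the enzyme donor fragment; ligand-driven nuclear translocation restores β-gal by complementation. Compounds titrated up to 46 uM final, 2 h at 37 °C; luminescence read.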
# [7] = target: Mitogen-activated protein kinase 10 (Mus musculus) (UniProt Q61831); assay: JNK3 AlphaScreen Assay (AID 530); conditions: JNK3 lysate, c-Jun phosphorylation; series mostly up to 57.1 µM;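 also: kinase came from lysate of stimulated human HepG2 cells; signal reports phosphorylation of biotinylated GST-cJun 1-79 at Ser73 with 10 µM ATP; % is scaled to controls: 0 for no effect and ±100 for the full control effect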
# Outline: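 Phosphorylation of biotinylated GST-cJun(1-79) at Ser73 is measured by AlphaScreen proximity luminescence. Enzyme is JNK3 in HepG2 lysates activated with interleukin-1beta and tumor necrosis factor alpha; ATP is 10 uM final.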
# [8] = target: 3',5'-cyclic-AMP phosphodiesterase 4B (Homo sapiens) (UniProt Q07343); assay: qHTS Assay for Inhibitors of PDE-IV (AID 607; active = well fitted activation curve with a large enough effect in the main read-out, with a control signal flat, not every such curve was filed as active; also: % of control where 0% means no effect); conditions: HEK293 ACTOne CNG channel cells, membrane potential fluorescence; series mostly up to 22.9 µM
# Sequence of 3',5'-cyclic-AMP phosphodiesterase 4B (Homo sapiens) (Q07343 whole entry, looked up): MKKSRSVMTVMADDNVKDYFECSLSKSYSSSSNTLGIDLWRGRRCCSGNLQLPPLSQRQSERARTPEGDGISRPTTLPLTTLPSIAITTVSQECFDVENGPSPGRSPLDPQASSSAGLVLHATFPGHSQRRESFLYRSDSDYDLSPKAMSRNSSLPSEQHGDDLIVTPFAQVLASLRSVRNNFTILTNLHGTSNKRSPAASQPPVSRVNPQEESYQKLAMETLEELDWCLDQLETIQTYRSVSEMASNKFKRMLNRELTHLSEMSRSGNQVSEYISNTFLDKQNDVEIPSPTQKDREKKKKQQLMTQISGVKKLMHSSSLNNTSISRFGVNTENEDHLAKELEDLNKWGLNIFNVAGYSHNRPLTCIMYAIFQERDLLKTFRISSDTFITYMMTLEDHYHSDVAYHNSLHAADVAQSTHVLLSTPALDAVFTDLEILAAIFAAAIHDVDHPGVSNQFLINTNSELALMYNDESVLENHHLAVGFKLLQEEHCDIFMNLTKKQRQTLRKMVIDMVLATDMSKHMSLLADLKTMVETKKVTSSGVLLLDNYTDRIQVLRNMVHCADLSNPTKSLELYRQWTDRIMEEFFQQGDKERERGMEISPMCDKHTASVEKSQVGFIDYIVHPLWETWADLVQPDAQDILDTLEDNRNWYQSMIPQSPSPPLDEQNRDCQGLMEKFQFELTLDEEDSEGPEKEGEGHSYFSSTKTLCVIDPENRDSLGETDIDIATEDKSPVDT
# Outline: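 ACTOne HEK293 cells carry a modified cAMP-gated CNG channel and express endogenous PDE4; plated 1000 cells/well, compounds up to 22.9 uM final. Membrane-potential dye fluorescence (ex 535/em 590) was read; parental cells received 10 uM forskolin + 100 uM RO 20-1724.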
# [9] = qHTS Assay for Lipid Storage Modulators (AID 1519; calls by dose curve); conditions: Drosophila S3 cells, BODIPY lipid droplet/cell ratio, laser cytometry, cells loaded with oleic acid; for activity change, negative = inhibition: at 57.5 µM (top of the series)
# Outline: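 Cells seeded at 5,000 per well were treated with compounds over a concentration series and loaded with oleic acid (400 uM, as added). Lipid droplet fluorescence (488 nm excitation, 500-530 nm channel) was read by laser-scanning cytometry and normalized to 20 uM Triacsin C.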
# [10] = Primary qHTS for small molecule stabilizers of the endoplasmic reticulum resident proteome: Secreted ER Calcium Modulated Protein (SERCaMP) assay (AID 1508630; active = well fitted inhibition curve with a large enough effect; also: % is scaled to controls: 0 for no effect and ±100 for the full control effect); conditions: SH-SY5Y GLuc-SERCaMP (Gaussia luciferase released on ER calcium loss) secretion, thapsigargin, luminescence; series mostly up to 38.4 µM
# Outline: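 The SH-SY5Y reporter protocol was run at 3 concentrations up to 38.3 uM (primary) or 11 concentrations (follow-up): 16 h compound, 100 nM thapsigargin for 4 h, then extracellular luciferase luminescence.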
# [11] = measured here: cell count channel max response
# [12] = measured here: lipid channel max response
Compound,Potency [1],"activity change, negative = inhibition [2]",Potency [3],"activity change, negative = inhibition [4]","activity, negative = inhibition [5]",Potency [6],outcome [7],Potency [8],"activity change, negative = inhibition [9]","max response [9, 11] [%]","max response [9, 12] [%]",Potency [10]
Cc1noc(C)c1C(=O)N1CCC2(CCN(C(=O)NC(C)C)CC2)CC1,> 11.4 µM (inactive),-3.73% (inactive),5.01 µM (active),5.4% (inactive),3.31% (inactive),> 46 µM (inactive),inactive,inactive,4.44% (inactive),4.63,11.9,inactive
COc1ccccc1CN1CCCC2(CCNCC2)C1,> 11.4 µM (inactive),-7.6% (inactive),inactive,-29.2% (inactive),2.38% (inactive),> 46 µM (inactive),inactive,inactive,6.8% (inactive),4.5,14.4,inactive
COc1ccc(NC(=O)N2CC3(CCN(S(C)(=O)=O)CC3)C2)cc1,> 11.4 µM (inactive),-11.2% (inactive),inactive,24.5% (inactive),5.18% (inactive),> 46 µM (inactive),inactive,inactive,4.64% (inactive),-10.6,-5.17,inactive
O=C(Nc1ccccc1)N1CC2(CCN(C(=O)c3ccco3)CC2)C1,> 11.4 µM (inactive),-2% (inactive),inactive,3.9% (inactive),4.13% (inactive),> 46 µM (inactive),inactive,inactive,5.54% (inactive),21.9,27.1,inactive
CC(C)CN1CCC2(CC1)CCN(C(=O)c1csnn1)CC2,> 11.4 µM (inactive),-3.75% (inactive),inactive,-21.7% (inactive),-16.4% (inactive),> 46 µM (inactive),inactive,inactive,-1.92% (inactive),-3.14,-1.99,inactive
COC(=O)N1CCC2(CC1)CN(c1cccc(-c3ccccc3)c1)C2,> 11.4 µM (inactive),-12.5% (inactive),inactive,-3.27% (inactive),4.85% (inactive),> 46 µM (inactive),inactive,inactive,4.36% (inactive),23.2,29.4,inactive
COc1ccc(NC(=O)N2CC3(CCN(C(=O)c4c(C)noc4C)CC3)C2)cc1,> 11.4 µM (inactive),4.05% (inactive),inactive,15.1% (inactive),-8.69% (inactive),> 46 µM (inactive),inactive,inactive,4.67% (inactive),5.82,14.2,inactive
